Rows were chosen to be rich in hits. Some 2.4% of all compounds tested hit in one or more screens of this group.
TDP1 block = qHTS Assay for Inhibitors of Tyrosyl-DNA Phosphodiesterase (TDP1); 350,000 tested, 0.28% active; Potency, µM (top dose mostly 130 µM), for the others: at the highest dose activity change, negative = inhibition, usual class: inhibitors; recombinant TDP1, AlphaScreen DNA substrate cleavage; Tyrosyl-DNA phosphodiesterase 1 (Homo sapiens), Q9NUW8; also: % is scaled to controls: 0 for no effect and ±100 for the full control effect; nearly all actives have a fitted effect of over 40% in size
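Compounds were preincubated with Tdp1 (1 nM final) for 15 min at room temperature before substrate (15 nM final) started a 5 min reaction; beads (10 ug/ml final) were then added for 10 min before AlphaScreen detection.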
Rango release inh = qHTS Assay for Inhibitors of RanGTP induced Rango (Ran-regulated importin-beta cargo) - Importin beta complex dissociation | Snurportin-1 (Homo sapiens) + GTP-binding nuclear protein Ran (Homo sapiens) + Importin … | 340,000 tested, 0.071% active | Potency, µM (doses to about 46.1 µM), for the others: at the highest dose activity change, negative = inhibition | Biochemical FRET Rango-importin beta, RanGTP-induced dissociation; calls by dose curve; also: % of control where 0% means no effect; nearly all actives have a fitted effect of over 45% in size
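Two FRET readings bracket the reaction: one 5 min after compound meets Rango–importin beta, another 45 min after RanGTP-RCC1 (0.6 uM Ran, 0.2 uM RCC1, 2 mM GTP) is added. Only the second defines inhibition.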
Rango-impB inh = qHTS Assay for Inhibitors of Rango (Ran-regulated importin-beta cargo) - Importin beta complex formation; Potency, µM (highest dose often 92.2 µM), for inactives: at the highest dose inhibition of complex formation; Rango CFP/YFP FRET sensor + importin beta, 45 min; 340,000 tested, 0.031% active; calls by dose curve;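 also: 0% = DMSO wells and 100% = buffer wells lacking importin beta; nearly all actives have a fitted effect of over 15% in size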
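Inhibition scored from the CFP 486 nm/YFP 530 nm FRET ratio 45 min after adding 0.125 microM importin beta to 50 nM Rango biosensor preincubated 5 min with compound (room temperature, PBS with DTT, Tween-20, BSA). No-importin wells as positive control.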
ClpP mod = qHTS Assay for Activators of ClpP; ATP-dependent Clp protease proteolytic subunit (Bacillus subtilis (strain 168)), P80244; purified B. subtilis ClpP, FRET peptide cleavage, 20 min; Potency, µM (series often up to 57.5 µM), inactives show at the highest dose activity change, negative = active; 340,000 tested, 1.9% active; active = well fitted falling curve with a large enough effect; inconclusive = small, poorly fitted or top-dose-only effect; inactive = no such curve, though single readings can be large or run the other way; also: the source files actives as falling curves though it sought activators and does not explain the sign; nearly all actives have a fitted effect of over 65% in size
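ClpP 10 microg/mL final, pH 8 Tris/KCl buffer with BSA, glycerol, Tween-20; compound pinned in; FRET-FV substrate; RT 20 min; Ex320/Em430; ΔFRET vs ADEP 5.8 microM, DMSO, no enzyme.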
12-LOX inh = Primary qHTS assay for inhibitors of human arachidonate 12S-lipoxygenase (ALOX12): Round 2. Polyunsaturated fatty acid lipoxygenase ALOX12 (Homo sapiens), P18054. purified 12hLO, xylenol orange hydroperoxide absorbance. Potency, µM (highest dose often 108 µM), for the others: at the highest dose activity change, negative = inhibition, actives largely listed as inhibitors. 580,000 tested, 1.1% active. AID 1671190, 2021; also: % is scaled to controls: 0 for no effect and ±100 for the full control effect
Target sequence (P18054 whole entry, looked up): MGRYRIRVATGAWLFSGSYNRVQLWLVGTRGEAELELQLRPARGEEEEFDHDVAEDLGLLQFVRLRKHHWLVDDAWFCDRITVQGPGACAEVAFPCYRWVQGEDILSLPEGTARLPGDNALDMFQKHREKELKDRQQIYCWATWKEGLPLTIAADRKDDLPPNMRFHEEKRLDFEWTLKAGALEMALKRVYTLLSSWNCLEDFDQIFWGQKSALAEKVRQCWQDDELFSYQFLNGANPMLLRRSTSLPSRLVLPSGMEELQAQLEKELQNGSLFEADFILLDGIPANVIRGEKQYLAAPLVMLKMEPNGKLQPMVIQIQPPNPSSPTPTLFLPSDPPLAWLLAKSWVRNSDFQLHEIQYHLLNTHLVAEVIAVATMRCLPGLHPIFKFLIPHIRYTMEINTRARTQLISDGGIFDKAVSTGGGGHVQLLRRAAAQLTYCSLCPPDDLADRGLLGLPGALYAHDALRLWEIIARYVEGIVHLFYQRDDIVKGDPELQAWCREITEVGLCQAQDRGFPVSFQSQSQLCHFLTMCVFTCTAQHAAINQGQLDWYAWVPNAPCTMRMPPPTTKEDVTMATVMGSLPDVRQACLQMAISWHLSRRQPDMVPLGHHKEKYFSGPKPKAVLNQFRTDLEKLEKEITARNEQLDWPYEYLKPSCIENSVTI
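Purified human 12hLO (150 nM final) in 25 mM Hepes, 0.01% Triton X-100, pH 7.0 was preincubated 15 min at room temperature with compound. Then 40 uM arachidonic acid was added, 30 min. Hydroperoxide was read by Fe-XO absorbance ratio 573/405 nm.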
TSG101-PTAP inh = qHTS Assay for Iinhibitors of HIV-1 Budding by Blocking the Interaction of PTAP/TSG101. AID 493005, 2010. Fluorescence polarization, FITC-PTAP peptide / Tsg101 binding. Potency, µM (highest dose often 115 µM), for inactives: at the top dose activity change, negative = inhibition, usual class: inhibitors. Tumor susceptibility gene 101 protein (Homo sapiens), Q99816. 340,000 tested, under 10 active; active = well fitted inhibition curve with a large enough effect in the main read-out, with a control signal flat, not every such curve was filed as active; inconclusive = small, poorly fitted or top-dose-only effect, or effect the other way, or a change in a side signal; inactive = no such curve, though single readings can be large or run the other way; also: % of control where 0% means no effect
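Fluorescence polarization binding of Tsg101 binding domain (10 uM final) to FITC-labeled PTAP peptide (50 nM final) in HEPES pH 7.5 buffer with NaCl, Tween 20, EDTA, TCEP. Compounds added before peptide; binding 20 min at RT.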
* hit, by the source's call; ? = inconclusive; / = no result given; ! = a repeat was not active; [ ] = dose if it differs, or a comment. Unless noted, calls follow the shape of the dose curve; as a rule, active = well fitted curve in the direction sought with a large enough effect; inconclusive = small, poorly fitted or top-dose-only effect, or another doubt; inactive = no such curve, though single readings can be large; an effect the other way counts as inactive or inconclusive. Potency is read from the fitted curve at half-maximal effect.

SMILES | TDP1 block | Rango release inh | Rango-impB inh | ClpP mod | 12-LOX inh | TSG101-PTAP inh
O=C(Nc1cccc(N2C(=O)C3C4C=CC(C4)C3C2=O)c1)c1cccs1 (stereo not drawn) | 0.0% | -4.6% | -1.5% | 0.8% | 57.7% | -0.2%
S=c1[nH]nc(-c2cccnc2)n1/N=C/C=C/c1ccco1 | 39.8µM* | -7.6% | 0.3% | 0.8% | ? | -0.1%
Cc1cc2nc3n(c(=O)c2n1CC(=O)NC1CCc2ccccc21)CCCC3 (stereo not drawn) | / | / | / | / | -8.9% | /
O=C1/C(=C/c2ccco2)SC(=S)N1c1cccnc1 | / | -22.8% | -5.6% | / | 39.8µM* | -2.8%
Cc1cccc(-c2cc3nc(-c4ccccc4)cc(=O)n3[nH]2)c1 | / | -0.5% | -2.7% | / | 10.9% | -6.7%
CC(=O)O[C@H](CC(=O)O)C[N+](C)(C)C | 12.4%[56.1 µM] | -1.0% | -4.0% | 1.2% | 35.5µM*! | -2.0%
C/C(=N\O)c1ccc2c3c([nH]c2c1)CCCC3 | 13.6% | ? | ? | 15.8µM* | 2.8% | -13.8%
Oc1cccc(Nc2nc(NCC3CCCO3)c3ccccc3n2)c1 (stereo not drawn) | 2.1% | -3.6% | 3.0% | -6.4% | / | -3.3%
COCCOCc1nc(C2CCCCN2C(=O)c2ccco2)no1 (stereo not drawn) | / | / | / | / | 17.4% | /
COc1ccc(-c2cc(NC=O)c3ncc(-c4ccc(OC)c(OC)c4)n3c2)cc1OC | / | / | / | -24.4% | -5.7% | /
O=C1NCc2ccccc2CC12CCCN(Cc1ccnc3ccccc13)C2 (stereo not drawn) | / | / | / | / | 22.4µM* | /
c1ccc2c3c([nH]c2c1)CCCC3 | / | / | / | -12.6% | / | /
Cc1nc(C2CC2)ncc1C(=O)N1CCC2(CC1)OCCCC2O (stereo not drawn) | / | / | / | / | 3.6% | /
Cc1cc2nnc(SCC(=O)Nc3cc(S(=O)(=O)N4CCOCC4)ccc3Cl)n2c2ccccc12 | 5.5% | -8.1% | 0.9% | 31.6µM* | -6.5% | -0.3%
CC1(C)CC2CC(C)(CN2C(=O)COC(=O)c2ccc(O)cc2O)C1 (stereo not drawn) | 7.94µM* | -11.6% | -1.9% | -0.5% | 397.5% | -5.6%
O=C(Nc1ccccc1)C(=O)c1cn(CC(=O)N2CCOCC2)c2ccccc12 | / | / | / | / | 18.0% | /
CCCCC(=O)OCc1nc2ccccc2s1 | 2.6% | -11.6% | 0.0% | 15.8µM* | 10.7% | 0.2%
c1ccc2c(Cc3c[nH]c4ccccc34)c[nH]c2c1 | 19.5% | / | / | / | ? | /
O=C(c1ccccc1)c1ccc(OC(=O)c2c(F)cccc2Cl)cc1 | / | / | / | / | 3.8% | /
CCOC(=O)NC1(Nc2cccc(Cl)c2)Oc2ccccc2O1 | -5.6% | -4.0% | 0.0% | 1.5% | 44.7µM* | -0.5%
CN1C=CC2=C(C#N)C(N)C(C#N)(C#N)C(c3ccccc3)C2C1 (stereo not drawn) | 6.9% | ? | ? | 28.2µM* | -14.7% | -22.0%
N#Cc1ccc(C(=O)N2CCN(c3cc(-c4cccs4)[nH]n3)CC2)cc1 | / | / | / | / | 44.4% | /
Cc1ccc(OC(=O)c2ccccc2)cc1C | / | -15.8% | 0.3% | 28.2µM* | -6.7% | -1.5%

Compound activity (PubChem)
